In paper PMC11006913:
Positions count from the first letter of the chain named.

How the values were obtained:
Assay in all cases: PBM; 200 nM protein, PBS
Details in all cases: dsDNA, one strand shown
SIX6 [1] = target: T1, SIX6 (Homo sapiens, UniProt O95475 114-200, L167I)
T1 sequence: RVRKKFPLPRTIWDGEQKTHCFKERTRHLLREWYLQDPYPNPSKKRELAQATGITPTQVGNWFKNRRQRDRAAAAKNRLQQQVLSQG

SIX6 [2] = target: T2, SIX6 (Homo sapiens, UniProt O95475 114-200, L143V)
T2 sequence: T1 sequence with L30V, I54L

SIX6 [3] = target: T3, SIX6 (Homo sapiens, UniProt O95475 114-200, H141N)
T3 sequence: T1 sequence with H28N, I54L

SIX6 [4] = target: T4, SIX6 (Homo sapiens, UniProt O95475 114-200, T165P)
T4 sequence: T1 sequence with T52P, I54L

SIX6 [5] = target: T5, SIX6 (Homo sapiens, UniProt O95475 114-200, L143I)
T5 sequence: T1 sequence with L30I, I54L

SIX6 [6] = target: T6, SIX6 (Homo sapiens, UniProt O95475 114-200, T165G)
T6 sequence: T1 sequence with T52G, I54L

SIX6 [7] = target: T7, SIX6 (Homo sapiens, UniProt O95475 114-200, T139Q)
T7 sequence: T1 sequence with T26Q, I54L

SIX6 [8] = target: T8, SIX6 (Homo sapiens, UniProt O95475 114-200, T165A)
T8 sequence: T1 sequence with T52A, I54L

SIX6 [9] = target: T9, SIX6 (Homo sapiens, UniProt O95475 114-200)
T9 sequence: T1 sequence with I54L

SIX6 [10] = target: T10, SIX6 (Homo sapiens, UniProt O95475 114-200, L167M)
T10 sequence: T1 sequence with I54M

SIX6 [11] = target: T11, SIX6 (Homo sapiens, UniProt O95475 114-200, L143M)
T11 sequence: T1 sequence with L30M, I54L

SIX6 [12] = target: T12, SIX6 (Homo sapiens, UniProt O95475 114-200, L167V)
T12 sequence: T1 sequence with I54V

SIX6 [13] = target: T13, SIX6 (Homo sapiens, UniProt O95475 114-200, T165I)
T13 sequence: T1 sequence with T52I, I54L

AGATAGGG
binding signal (SIX6 [1]): 10.1 upbm affinity estimate (log intensity, higher = more binding, comparable within an allelic series) | binding signal (SIX6 [2]): 9.56 upbm affinity estimate (log intensity, higher = more binding, comparable within an allelic series) | binding signal (SIX6 [3]): 10.1 upbm affinity estimate (log intensity, higher = more binding, comparable within an allelic series) | binding signal (SIX6 [4]): 9.33 upbm affinity estimate (log intensity, higher = more binding, comparable within an allelic series) | binding signal (SIX6 [5]): 9.71 upbm affinity estimate (log intensity, higher = more binding, comparable within an allelic series) | binding signal (SIX6 [6]): 10.3 upbm affinity estimate (log intensity, higher = more binding, comparable within an allelic series) | binding signal (SIX6 [7]): 10.4 upbm affinity estimate (log intensity, higher = more binding, comparable within an allelic series) | binding signal (SIX6 [8]): 10.1 upbm affinity estimate (log intensity, higher = more binding, comparable within an allelic series) | binding signal (SIX6 [9]): 10 upbm affinity estimate (log intensity, higher = more binding, comparable within an allelic series)

AAGTGCGC
binding signal (SIX6 [1]): 8.9 upbm affinity estimate (log intensity, higher = more binding, comparable within an allelic series) | binding signal (SIX6 [2]): 9.07 upbm affinity estimate (log intensity, higher = more binding, comparable within an allelic series) | binding signal (SIX6 [3]): 8.88 upbm affinity estimate (log intensity, higher = more binding, comparable within an allelic series) | binding signal (SIX6 [4]): 9.2 upbm affinity estimate (log intensity, higher = more binding, comparable within an allelic series) | binding signal (SIX6 [10]): 9.05 upbm affinity estimate (log intensity, higher = more binding, comparable within an allelic series) | binding signal (SIX6 [11]): 9.11 upbm affinity estimate (log intensity, higher = more binding, comparable within an allelic series) | binding signal (SIX6 [5]): 9.08 upbm affinity estimate (log intensity, higher = more binding, comparable within an allelic series) | binding signal (SIX6 [6]): 9 upbm affinity estimate (log intensity, higher = more binding, comparable within an allelic series) | binding signal (SIX6 [7]): 9.05 upbm affinity estimate (log intensity, higher = more binding, comparable within an allelic series) | binding signal (SIX6 [8]): 8.96 upbm affinity estimate (log intensity, higher = more binding, comparable within an allelic series) | binding signal (SIX6 [12]): 8.99 upbm affinity estimate (log intensity, higher = more binding, comparable within an allelic series) | binding signal (SIX6 [9]): 9.04 upbm affinity estimate (log intensity, higher = more binding, comparable within an allelic series) | binding signal (SIX6 [13]): 9.04 upbm affinity estimate (log intensity, higher = more binding, comparable within an allelic series)

AAGTATCA
binding signal (SIX6 [1]): 11.3 upbm affinity estimate (log intensity, higher = more binding, comparable within an allelic series) | binding signal (SIX6 [2]): 10.3 upbm affinity estimate (log intensity, higher = more binding, comparable within an allelic series) | binding signal (SIX6 [3]): 11.2 upbm affinity estimate (log intensity, higher = more binding, comparable within an allelic series) | binding signal (SIX6 [4]): 9.85 upbm affinity estimate (log intensity, higher = more binding, comparable within an allelic series) | binding signal (SIX6 [10]): 10.6 upbm affinity estimate (log intensity, higher = more binding, comparable within an allelic series) | binding signal (SIX6 [11]): 11 upbm affinity estimate (log intensity, higher = more binding, comparable within an allelic series) | binding signal (SIX6 [5]): 10.3 upbm affinity estimate (log intensity, higher = more binding, comparable within an allelic series) | binding signal (SIX6 [6]): 11.2 upbm affinity estimate (log intensity, higher = more binding, comparable within an allelic series) | binding signal (SIX6 [7]): 11.1 upbm affinity estimate (log intensity, higher = more binding, comparable within an allelic series) | binding signal (SIX6 [8]): 11.2 upbm affinity estimate (log intensity, higher = more binding, comparable within an allelic series) | binding signal (SIX6 [12]): 11 upbm affinity estimate (log intensity, higher = more binding, comparable within an allelic series) | binding signal (SIX6 [9]): 10.9 upbm affinity estimate (log intensity, higher = more binding, comparable within an allelic series) | binding signal (SIX6 [13]): 11 upbm affinity estimate (log intensity, higher = more binding, comparable within an allelic series)

ATATCACA
binding signal (SIX6 [1]): 11.3 upbm affinity estimate (log intensity, higher = more binding, comparable within an allelic series) | binding signal (SIX6 [2]): 10.3 upbm affinity estimate (log intensity, higher = more binding, comparable within an allelic series) | binding signal (SIX6 [3]): 11.3 upbm affinity estimate (log intensity, higher = more binding, comparable within an allelic series) | binding signal (SIX6 [4]): 9.9 upbm affinity estimate (log intensity, higher = more binding, comparable within an allelic series) | binding signal (SIX6 [10]): 10.7 upbm affinity estimate (log intensity, higher = more binding, comparable within an allelic series) | binding signal (SIX6 [11]): 11 upbm affinity estimate (log intensity, higher = more binding, comparable within an allelic series) | binding signal (SIX6 [5]): 10.4 upbm affinity estimate (log intensity, higher = more binding, comparable within an allelic series) | binding signal (SIX6 [6]): 11.3 upbm affinity estimate (log intensity, higher = more binding, comparable within an allelic series) | binding signal (SIX6 [7]): 11.1 upbm affinity estimate (log intensity, higher = more binding, comparable within an allelic series) | binding signal (SIX6 [8]): 11.2 upbm affinity estimate (log intensity, higher = more binding, comparable within an allelic series) | binding signal (SIX6 [12]): 11.1 upbm affinity estimate (log intensity, higher = more binding, comparable within an allelic series) | binding signal (SIX6 [9]): 11 upbm affinity estimate (log intensity, higher = more binding, comparable within an allelic series) | binding signal (SIX6 [13]): 11 upbm affinity estimate (log intensity, higher = more binding, comparable within an allelic series)

CGCGCCGC
binding signal (SIX6 [1]): 9.05 upbm affinity estimate (log intensity, higher = more binding, comparable within an allelic series) | binding signal (SIX6 [2]): 9.06 upbm affinity estimate (log intensity, higher = more binding, comparable within an allelic series) | binding signal (SIX6 [3]): 9.06 upbm affinity estimate (log intensity, higher = more binding, comparable within an allelic series) | binding signal (SIX6 [4]): 9.04 upbm affinity estimate (log intensity, higher = more binding, comparable within an allelic series) | binding signal (SIX6 [10]): 9.05 upbm affinity estimate (log intensity, higher = more binding, comparable within an allelic series) | binding signal (SIX6 [11]): 9.02 upbm affinity estimate (log intensity, higher = more binding, comparable within an allelic series) | binding signal (SIX6 [5]): 9.02 upbm affinity estimate (log intensity, higher = more binding, comparable within an allelic series) | binding signal (SIX6 [6]): 9.01 upbm affinity estimate (log intensity, higher = more binding, comparable within an allelic series) | binding signal (SIX6 [7]): 9.07 upbm affinity estimate (log intensity, higher = more binding, comparable within an allelic series) | binding signal (SIX6 [8]): 9.12 upbm affinity estimate (log intensity, higher = more binding, comparable within an allelic series) | binding signal (SIX6 [12]): 9.02 upbm affinity estimate (log intensity, higher = more binding, comparable within an allelic series) | binding signal (SIX6 [9]): 9.09 upbm affinity estimate (log intensity, higher = more binding, comparable within an allelic series) | binding signal (SIX6 [13]): 9.04 upbm affinity estimate (log intensity, higher = more binding, comparable within an allelic series)

GATATACC
binding signal (SIX6 [1]): 11.1 upbm affinity estimate (log intensity, higher = more binding, comparable within an allelic series) | binding signal (SIX6 [2]): 10.4 upbm affinity estimate (log intensity, higher = more binding, comparable within an allelic series) | binding signal (SIX6 [3]): 11.2 upbm affinity estimate (log intensity, higher = more binding, comparable within an allelic series) | binding signal (SIX6 [4]): 9.81 upbm affinity estimate (log intensity, higher = more binding, comparable within an allelic series) | binding signal (SIX6 [10]): 10.9 upbm affinity estimate (log intensity, higher = more binding, comparable within an allelic series) | binding signal (SIX6 [11]): 11 upbm affinity estimate (log intensity, higher = more binding, comparable within an allelic series) | binding signal (SIX6 [5]): 10.5 upbm affinity estimate (log intensity, higher = more binding, comparable within an allelic series) | binding signal (SIX6 [6]): 11.1 upbm affinity estimate (log intensity, higher = more binding, comparable within an allelic series) | binding signal (SIX6 [7]): 11.2 upbm affinity estimate (log intensity, higher = more binding, comparable within an allelic series) | binding signal (SIX6 [8]): 11.1 upbm affinity estimate (log intensity, higher = more binding, comparable within an allelic series) | binding signal (SIX6 [12]): 10.9 upbm affinity estimate (log intensity, higher = more binding, comparable within an allelic series) | binding signal (SIX6 [9]): 11 upbm affinity estimate (log intensity, higher = more binding, comparable within an allelic series) | binding signal (SIX6 [13]): 11.1 upbm affinity estimate (log intensity, higher = more binding, comparable within an allelic series)
